{
  "source": "PubChem BioAssay AID624291",
  "about": "(National Center for Advancing Translational Sciences (NCATS), 2012)",
  "note": "Screen size: about 350,000 compounds; about 220 (0.063%) were called active. Not shown: some 4% with an inconclusive outcome. This excerpt belongs to a sample that is enriched for actives. Unmarked numbers belong to inactive results. Calls follow the shape of the dose curve; as a rule, active = well fitted activation curve with a large enough effect; inconclusive = small, poorly fitted or top-dose-only effect; inactive = no such curve, though single readings can be large or run the other way. Potency is read from the fitted curve at half-maximal effect.",
  "data": [
    {"assay": "qHTS for Activators of Integrin-Mediated Alleviation for Muscular Dystrophy; also: nearly all actives have a fitted effect of over 60% in size;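 as to activation: 100% = response of the positive control SU9516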", "settings": "alpha7betagal myoblasts, beta-gal FDG fluorescence, 48 h; series mostly up to 38.3 µM; activation: at the top concentration", "summary_of_the_method": "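Alpha7betagal+/- myoblasts (passage 13) were plated 16-24 hr, then exposed to compounds (1:260 dilution of DMSO stock) for 48 hours at 37C. After MPER lysis, β-galactosidase reporter activity was read as FDG fluorescence (ex 480/em 540) after 30 minutes.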", "units": {"activation": "%"}, "values": [
      {"smiles": "CN(c1ccccc1)S(=O)(=O)c1ccc(C(=O)NCc2cccnc2)cc1", "activation": 8.72},
      {"smiles": "CC1=C(C(=O)Nc2cccc(C(=O)NCC(C)c3ccccc3)c2)SCCO1", "note": "(stereo not given)", "activation": 1.28},
      {"smiles": "C[C@H]1CN([C@@H](C)CO)C(=O)CCCn2nncc2CO[C@@H]1CN(C)S(=O)(=O)c1cccc(C#N)c1", "activation": 13.4},
      {"smiles": "N#CCCN(C(=O)Nc1ccc(Cl)c(Cl)c1)C1CCCCC1", "activation": 27.3},
      {"smiles": "CCCCCCn1c(=O)n2n(c1=O)C[C@]1(OC(=O)NCc3ccc(OC)c(OC)c3)CN(S(=O)(=O)c3ccc(C)cc3)C[C@]1(O)C2", "activation": -0.407},
      {"smiles": "CNC(=O)C[C@H]1C(=O)N(c2ccc(OC)cc2)C[C@@H]1Cc1ccccc1", "activation": 25.2},
      {"smiles": "O[C@H]1C[C@H](c2ccc(Cl)cc2)N(Cc2cccs2)C[C@@H]1n1cc(C2CC2)nn1", "activation": -51.5},
      {"smiles": "Cc1ccc(-c2ccc(CN3C(C(C)C)C(=O)N(Cc4cn(CCC5OCCCO5)nn4)CCS3(=O)=O)cc2)cc1", "note": "(stereo not given)", "activation": 18.3},
      {"smiles": "C[C@@H]1CCCCO[C@H](CN(C)Cc2ccccc2)[C@@H](C)CN([C@H](C)CO)C(=O)c2cc(NS(=O)(=O)c3ccc(Cl)cc3)ccc2O1", "activation": 0},
      {"smiles": "CCN(CC)C(=O)C1=C(C)N(Cc2ccc(C(C)(C)C)cc2)C(=O)C(CC(=O)NCc2cccc3ccccc23)C1", "note": "(stereo not given)", "activation": 4.29},
      {"smiles": "CC1(c2cccc(Br)c2)NC(=O)N(CC(=O)NCCC2=CCCCC2)C1=O", "note": "(stereo not given)", "activation": 4.18},
      {"smiles": "O=C1[C@H]2[C@@H](c3ccc(C(F)(F)F)cc3)N[C@]3(CCCN(Cc4ccc(Cl)cc4)C3=O)[C@H]2C(=O)N1Cc1ccccc1", "activation": -56.5},
      {"smiles": "COc1ccc(NC(=O)c2cc(=O)[nH]c3ccccc23)cc1S(=O)(=O)N1CCOCC1", "activation": -4.2},
      {"smiles": "COc1ccc(S(=O)(=O)N2CCN(CC(=O)N3CCNC3=O)CC2)cc1OC", "activation": 18.1},
      {"smiles": "CCCc1ccc(S(=O)(=O)N2CCN(C(=O)c3cc(C)on3)CC2)cc1", "activation": -5.39},
      {"smiles": "CCOC(=O)C(=Cc1ccccc1)C(=O)c1ccccc1", "activation": -44},
      {"smiles": "O=C(C[C@H]1C[C@@H]2c3cc(NC(=O)C4CCC4)ccc3O[C@@H]2[C@H](CO)O1)NC1CCCCC1", "activation": -20.1},
      {"smiles": "COc1ccc(OC)c(C(=O)NC2CCCc3c2cnn3-c2cc(C)cc(C)c2)c1", "note": "(stereo not given)", "activation": 0.675},
      {"smiles": "CC(=O)Nc1ccc(NC(=O)[C@@H](NC(=O)c2cccc(C)c2)C(C)C)cc1", "Potency": "5.62 µM (active)"},
      {"smiles": "O=S(=O)(c1cccc(C(F)(F)F)c1)N1c2ccccc2-n2cccc2C1c1cccnc1", "note": "(stereo not given)", "activation": -33.7},
      {"smiles": "O=C(NCCS(=O)(=O)N1CCN(c2ccccc2)CC1)c1cc(=O)c2ccccc2o1", "activation": 6.87},
      {"smiles": "Cc1cccc(C(=O)C(O)(c2ccccc2)C2CCCCC2=O)c1", "note": "(stereo not given)", "activation": 21},
      {"smiles": "C[C@@H]1CN([C@@H](C)CO)C(=O)CCCn2nncc2CO[C@H]1CN(C)Cc1ccc(C(F)(F)F)cc1", "activation": -6.93},
      {"smiles": "CCOC(=O)C(C(=O)c1ccccc1)C(c1ccccc1)c1nccc2ccccc12", "note": "(stereo not given)", "activation": 13.8},
      {"smiles": "C[C@H]1CN([C@@H](C)CO)S(=O)(=O)c2ccc(-c3cccc(F)c3)cc2O[C@@H]1CN(C)C", "activation": -10.1}
    ]}
  ]
}
